Values joined by “and” are separate entries in the source; they are usually repeats but may differ in a detail not shown here. Equal entries are not always repeated. Inconclusive results are not listed. Active and inactive are the calls of the source. The call rests on the fitted dose curve; in most records, active means well fitted cell-killing curve with a large enough effect in the repeat runs; inconclusive means weak or mixed curves, or effect the other way; inactive means no such curve, though single readings can be large or run the other way.
Test: qHTS assay for identifying genotoxic compounds that show differential cytotoxicity against isogenic chicken DT40 cell lines with known DNA damage response pathways - wild type cell line (AID 743012); further: nearly all actives have a fitted effect of over 60% in size
Conditions: DT40 wild type chicken cells viability, CellTiter-Glo, 40 h; series mostly up to 68.4 µM; activity change, negative = cytotoxicity: at the top concentration
How it was run: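 Endpoint: CellTiter-Glo luminescence, 30 min RT. Cells: wild type DT40, 300/well. Exposure: compounds in DMSO, 40 h, 37 C/5% CO2, after ~0.5 h pre-incubation.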
On the % scale 0 is the no-effect control and ±100 the full control effect; potency means the concentration at half of the fitted maximal effect.

| SMILES | activity change, negative = cytotoxicity | Potency |
| --- | --- | --- |
| NCCCN1CCN(CCCN)CC1 | 26.1% (inactive) | – |
| CCOC(=O)[C@H](CCc1ccccc1)N[C@@H](C)C(=O)N1Cc2cc(OC)c(OC)cc2C[C@H]1C(=O)O | -2.05% (inactive) | – |
| COc1ccc(S(=O)(=O)Nc2nnc(CC(C)C)s2)cc1 | 14.9% (inactive) | – |
| C[C@]12C(=O)OC(=O)[C@H]1[C@H]1C=C[C@@H]2C1 | -12% [at 95 µM] (inactive) | – |
| COC(C)CCO (stereo not given) | -5.93% (inactive) | – |
| Cn1cnc2c(F)c(Nc3ccc(Br)cc3Cl)c(C(=O)NOCCO)cc21 | 9.42% (inactive) | – |
| Cc1cc(S(=O)(=O)O)c(N)cc1Cl | -0.687% [at 95 µM] (inactive) | – |
| OC[C@H]1O[C@@H](O[C@H]2[C@H](O)[C@@H](O)[C@H](O)O[C@@H]2CO)[C@H](O)[C@@H](O)[C@H]1O | 12.5% (inactive) | – |
| C=CCc1cc(OC)c(O)c(C(=O)NCCO)c1 | -4.77% (inactive) | – |
| COc1ccccc1OCC(O)COC(N)=O (stereo not given) | 12.7% [at 31.4 µM] (inactive) | – |
| OCC(CBr)(CBr)CBr | 0.0396% (inactive) | – |
| CC1=C2[C@H](/C=C(\C)C(=O)O)CC[C@@H](C)[C@H]2CC1 | -2.24% [at 95 µM] (inactive) | – |
| OCCN(CCO)c1ccccc1 | 7.19% (inactive) | – |
| CC(C)C(=O)OC/C=C/c1ccccc1 | 0.632% (inactive) | – |
| CCOC(=O)NCCC[Si](OCC)(OCC)OCC | 0.812% (inactive) | – |
| O=C1C=CC(=O)O1 | 9.99% [at 95 µM] (inactive) | – |
| CN1CCN(C2=Nc3cc(F)ccc3Cc3ccccc32)CC1 | – | 11.9 µM (active) |
| Oc1ccccc1F | -0.725% (inactive) | – |

| SMILES | activity change, negative = cytotoxicity | Potency |
| --- | --- | --- |
| Nc1cccc(S(=O)(=O)O)c1 | 6.52% (inactive) | – |
| COC(=O)C(C)O (stereo not given) | 2.81% [at 95 µM] (inactive) | – |
| CC(C)O | 5.7% (inactive) | – |
| CCCCC1CCC(=O)O1 (stereo not given) | 4.5% (inactive) | – |
| CC1(C)O[C@@H]2C[C@H]3[C@@H]4CCC5=CC(=O)CC[C@]5(C)[C@@]4(F)[C@@H](O)C[C@]3(C)[C@]2(C(=O)CCl)O1 | -3.83% [at 31.4 µM] (inactive) | – |
| C[C@@H]1CN(c2c(F)c(F)c3c(=O)c(C(=O)O)cn(C4CC4)c3c2F)C[C@H](C)N1 | 10.7% (inactive) | – |
| FC(F)(F)C(Cl)(Cl)Cl | 8.05% (inactive) | – |
| CN(C)Cc1ccccc1 | – | inactive |
| CCCCc1ccc2nc(NC(=O)OC)[nH]c2c1 | – | 0.0569 µM (active) |
| FC(F)(F)c1ccccc1 | 5.77% (inactive) | – |
| Cc1ncc(CO)c(CN)c1O | -5.54% (inactive) | – |
| CCc1cc(Cl)c(OC)c(C(=O)NC[C@@H]2CCCN2CC)c1O | – | 5.96 µM (active) and 8.04 µM (active) and 6.68 µM (active) |
| Cc1nnc(SCC2=C(C(=O)O)N3C(=O)[C@@H](NC(=O)Cn4cnnn4)[C@H]3SC2)s1 | -0.0178% (inactive) | – |
| O=C1CCCCCCCCCCC(=O)OCCO1 | 7.7% (inactive) | – |
| CC(C)(CO)[C@@H](O)C(=O)NCCC(=O)O | – | inactive |
| CCOC(=O)C1CC(=O)C(=C(O)C2CC2)C(=O)C1 (stereo not given) | 16.3% (inactive) | – |
| CCOc1ccccc1N | -0.728% (inactive) | – |

Test: qHTS assay for identifying genotoxic compounds that show differential cytotoxicity against isogenic chicken DT40 cell lines with known DNA damage response pathways - Rev3 mutant cell line (AID 743014); further: nearly all actives have a fitted effect of over 55% in size
Conditions: chicken DT40 Rev3-/- viability, CellTiter-Glo, 40 h; series mostly up to 68.4 µM; activity, negative = cytotoxicity: at the top concentration

| SMILES | activity, negative = cytotoxicity | Potency |
| --- | --- | --- |
| NCCCN1CCN(CCCN)CC1 | -3.91% (inactive) | – |
| CCOC(=O)[C@H](CCc1ccccc1)N[C@@H](C)C(=O)N1Cc2cc(OC)c(OC)cc2C[C@H]1C(=O)O | 2.47% (inactive) | – |
| COc1ccc(S(=O)(=O)Nc2nnc(CC(C)C)s2)cc1 | – | inactive |
| C[C@]12C(=O)OC(=O)[C@H]1[C@H]1C=C[C@@H]2C1 | 0.422% [at 95 µM] (inactive) | – |
| COC(C)CCO (stereo not given) | -5.83% (inactive) | – |
| Cn1cnc2c(F)c(Nc3ccc(Br)cc3Cl)c(C(=O)NOCCO)cc21 | -0.544% (inactive) | – |
| Cc1cc(S(=O)(=O)O)c(N)cc1Cl | 8.15% [at 95 µM] (inactive) | – |
| OC[C@H]1O[C@@H](O[C@H]2[C@H](O)[C@@H](O)[C@H](O)O[C@@H]2CO)[C@H](O)[C@@H](O)[C@H]1O | -14.7% (inactive) | – |
| C=CCc1cc(OC)c(O)c(C(=O)NCCO)c1 | -22.9% (inactive) | – |
| COc1ccccc1OCC(O)COC(N)=O (stereo not given) | 14% [at 31.4 µM] (inactive) | – |
| OCC(CBr)(CBr)CBr | -17.1% (inactive) | – |
| CC1=C2[C@H](/C=C(\C)C(=O)O)CC[C@@H](C)[C@H]2CC1 | -3.59% [at 95 µM] (inactive) | – |
| OCCN(CCO)c1ccccc1 | -12.2% (inactive) | – |
| CC(C)C(=O)OC/C=C/c1ccccc1 | -24.1% (inactive) | – |
| CCOC(=O)NCCC[Si](OCC)(OCC)OCC | 3.01% (inactive) | – |
| O=C1C=CC(=O)O1 | 1.28% [at 95 µM] (inactive) | – |
| CN1CCN(C2=Nc3cc(F)ccc3Cc3ccccc32)CC1 | – | 8.41 µM (active) |
| Oc1ccccc1F | 1.23% (inactive) | – |

| SMILES | activity, negative = cytotoxicity | Potency |
| --- | --- | --- |
| Nc1cccc(S(=O)(=O)O)c1 | 2.52% (inactive) | – |
| COC(=O)C(C)O (stereo not given) | 5.86% [at 95 µM] (inactive) | – |
| CC(C)O | – | inactive |
| CCCCC1CCC(=O)O1 (stereo not given) | -0.813% (inactive) | – |
| CC1(C)O[C@@H]2C[C@H]3[C@@H]4CCC5=CC(=O)CC[C@]5(C)[C@@]4(F)[C@@H](O)C[C@]3(C)[C@]2(C(=O)CCl)O1 | 6.99% [at 31.4 µM] (inactive) | – |
| C[C@@H]1CN(c2c(F)c(F)c3c(=O)c(C(=O)O)cn(C4CC4)c3c2F)C[C@H](C)N1 | 0.377% (inactive) | – |
| FC(F)(F)C(Cl)(Cl)Cl | 1.28% (inactive) | – |
| CN(C)Cc1ccccc1 | – | inactive |
| CCCCc1ccc2nc(NC(=O)OC)[nH]c2c1 | – | 0.0804 µM (active) |
| FC(F)(F)c1ccccc1 | 2% (inactive) | – |
| Cc1ncc(CO)c(CN)c1O | 8.15% (inactive) | – |
| CCc1cc(Cl)c(OC)c(C(=O)NC[C@@H]2CCCN2CC)c1O | – | 7.5 µM (active) and 9.02 µM (active) and 9.44 µM (active) |
| Cc1nnc(SCC2=C(C(=O)O)N3C(=O)[C@@H](NC(=O)Cn4cnnn4)[C@H]3SC2)s1 | -0.478% (inactive) | – |
| O=C1CCCCCCCCCCC(=O)OCCO1 | -22.2% (inactive) | – |
| CC(C)(CO)[C@@H](O)C(=O)NCCC(=O)O | – | inactive |
| CCOC(=O)C1CC(=O)C(=C(O)C2CC2)C(=O)C1 (stereo not given) | -17.6% (inactive) | – |
| CCOc1ccccc1N | 1.22% (inactive) | – |

Source: PubChem BioAssay (Tox21)
